From PubChem BioAssay AID651660 (Broad Institute, 2012)
The campaign covered roughly 1,900 compounds. About 15 (0.8%) were called active. Shown is part of a subset that was picked to be rich in actives. A number with no mark means an inactive call.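 The calls were made as follows: active = every replicate shows at least 50% inhibition; inconclusive = mean inhibition at least 50% but some replicate below; inactive = the rest.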

Molecular target: DNA repair protein RAD52 homolog (Homo sapiens) (UniProt P43351)
Sequence (P43351 whole entry, looked up): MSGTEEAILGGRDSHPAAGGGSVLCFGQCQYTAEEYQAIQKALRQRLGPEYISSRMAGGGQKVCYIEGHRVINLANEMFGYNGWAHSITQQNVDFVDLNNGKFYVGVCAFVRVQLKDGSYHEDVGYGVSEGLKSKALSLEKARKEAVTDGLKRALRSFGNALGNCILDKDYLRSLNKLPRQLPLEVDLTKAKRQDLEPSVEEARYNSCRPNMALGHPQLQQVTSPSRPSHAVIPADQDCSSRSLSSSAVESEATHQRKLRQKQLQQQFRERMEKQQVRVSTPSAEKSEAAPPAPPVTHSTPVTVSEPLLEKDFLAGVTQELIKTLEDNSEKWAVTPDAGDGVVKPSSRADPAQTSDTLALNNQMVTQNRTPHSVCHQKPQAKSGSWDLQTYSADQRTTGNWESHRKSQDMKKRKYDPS
Assay: RAD52 ssDNA annealing inhibitors, primary screen, biochemical, FRET, single point (AID 651660);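 also: 0% = median of neutral control wells and 100% = median of positive control wells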
Conditions: Recombinant RAD52 ssDNA annealing, FRET fluorescence, 30 min; at 18.7 µM; hits give high values

Row | Compound | inhibition
1 | C[N+]1(C)CCOC(O)(c2ccc(-c3ccc(C4(O)C[N+](C)(C)CCO4)cc3)cc2)C1 (stereo not given) | 61.8% (active)
2 | CC(C)(C)C(O)C(Oc1ccc(Cl)cc1)n1cncn1 (stereo not given) | -119%
3 | COc1cc2c3cc1Oc1cc(ccc1O)C[C@@H]1c4c(cc(OC)c(O)c4Oc4ccc(cc4)C[C@H]3N(C)CC2)CCN1C | 77.6% (active)
4 | c1cnc2c(c1)ccc1ncccc12 | -3.46%
5 | O=C1NCCN2CCCC12 (stereo not given) | -1.15%
6 | CCC1(c2ccccc2)C(=O)N(COC)C(=O)N(COC)C1=O | -5.47%
7 | C=C1[C@@H](C)[C@H]2[C@H](Cc3ccccc3)NC(=O)[C@]23OC(=O)/C=C/[C@H](O)CCC[C@@H](C)C/C=C/[C@H]3[C@@H]1O | -0.777%
8 | CN1C(=O)N(C)C(=O)C2(Cc3ccccc3N3CCOCC32)C1=O (stereo not given) | -0.534%
9 | NCCc1c[nH]c2ccc(F)cc12 | 0.119%
10 | CCNC(=S)N(C)CCc1cc2c(c(OC)c1C=C1C(=O)N(C)C(=O)N(C)C1=O)OCO2 | -15%
